Measurements: the supplement of paper PMC3724861
This is one part of a sample in which hits are shown more often than they occur. The true hit rate is not given.

Test system: T1, Caupolican (Caup) homeodomain DNA-binding domain
T1 sequence: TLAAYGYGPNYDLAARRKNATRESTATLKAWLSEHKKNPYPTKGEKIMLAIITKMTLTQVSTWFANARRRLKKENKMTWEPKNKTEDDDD
Experiment: PBM E-score (8-mer, recovered from the published 9-mer minima) (E-score (dimensionless, -0.5 to 0.5)); Drosophila protein; higher = stronger relative binding preference, active = 0.31 or more
Outline: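 An enrichment score, with higher meaning stronger, expresses relative binding preference for each short DNA word. The protein used was Caup's homeodomain DNA-binding domain (residues 214-303), produced by in vitro transcription and translation and tested at 100 nM on custom-designed protein binding microarrays. The 8-mer values were recovered from published 9-mer scores, each equal to the lower of its two constituent 8-mer scores.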

PBM E-score, active:
AGCTTGTA 0.368
GACAAGGA 0.314
TGTATCAA 0.315
ACATGTTG 0.453
AGATGTAA 0.336
CATGTTCA 0.396
TAATAACA 0.319
CAACAATG 0.323
ATGTATCG 0.337
ATGTGTAC 0.348
GACAAACA 0.312
GCTTGTTA 0.315
AAATACAC 0.312
TGACAACA 0.377
GTTGTTTA 0.343
GTACAAAA 0.323
CGTACAAC 0.31
ATGTATCA 0.321
AGTTGTCA 0.315
ATGTCAGA 0.336
ATGTTAAC 0.377
AAACATGC 0.342
CATGTCGA 0.412
TACACGAA 0.371
CATGTATA 0.418
TAAGTACA 0.332
CTGTACAA 0.335
AAACATGA 0.409
ACAACAAC 0.36
TACATCGA 0.314
GTGTTATA 0.334

PBM E-score, inactive:
GGTCCGAC -0.0703
CAACATCC 0.238
CTAGAAAA 0.0157
CACTGATG 0.107
TTGATCAA 0.115
GTATGTGA 0.193
AACAAGGT 0.293
AGTACACC 0.265
GGCTATAC -0.0714
CTTGTAGC 0.271
GCATTAGC -0.144
CACTTACA 0.243
CAATGACC 0.065
GACAAAGA 0.13
AATTGTAT 0.228
GAACATCC 0.295
CGGTTGTA 0.209
CGTATGTA 0.289
AGTGGACC -0.151
ATTACAGG 0.244
CTCATCTC -0.158
CACACGGA 0.00106
AATGTTAC 0.277
GGGCTGAC -0.108
ACTTGCAT 0.137
CCAGTAAC -0.0237
AGTTATTG 0.11
GACTTCGA -0.0675
ATTAGCGG -0.0813
AACACAAA 0.207
ACAAGCAG 0.229
ATCATGGC -0.0613
ATGTAACC 0.275
ACCATCAT 0.0686
TACAGAGA 0.12
AGGGCGTC -0.192
CACGACCA 0.098
CCTCTGCC -0.243
GGACATCA 0.234
AACGTGTC 0.257
ACAATGTA 0.285
AAAACAAC 0.214
AACAAAAC 0.179
CCGCGGCA -0.192
CGTTGTAA 0.261
GTTCAACA 0.198
GCTAAGAC -0.0692
CGAACATC 0.279
GTTTGTCA 0.187
TACAATGA 0.266
AGGCCGTA -0.041
CACTACAA 0.266
TGAGGCAA -0.0847
CTTGTTGA 0.26
ACACACGT 0.254
AATGTTCG 0.154
GATCTACA 0.145
ATTATTAA 0.191
AAGACATT 0.0764
CTCGTGTC 0.26
AGTTTTCC -0.0223
CTGTACCA 0.186
ACACATGG 0.167
CTGATTAA 0.162
AAACACAT 0.229
CTGTTCAC 0.147
ATTGTTTC 0.143
GCGTTACA 0.198
AGCCGTTC -0.195
AGCATGAT 0.197
CATCACGA 0.107
GATGTTCC 0.281
AGACATTA 0.201
ACTTGACC -0.0545
CTATTTTC 0.101
AACATTGA 0.243
TCCGAGGA -0.0519
TAACGCTA -0.0254
ACATTTTC 0.161
CCAACATA 0.211
CAGCTCAA -0.125
AGTCACAG 0.0714
AGTTGTAC 0.308
GCATGATA 0.159
AAGAGAAG -0.0176
ACTGCCGG -0.163
CCCACCTA -0.1
AACGTACC 0.0531
GATGTTCA 0.303
ACCATGCC -0.0174
ATGTTAGG 0.219
GCTCGTGA -0.064
CCGTAACG -0.1
CTGTCCCC -0.0725
GGTATGTA 0.277
CGACAACC 0.186
AGTGACAC 0.198
ATATGAAT 0.107
AGGTGTTG 0.125
CAGACTGC -0.0434
GCTACACA 0.185
AATCTAGT 0.0691
ACTATCAG 0.083
CCAACATC 0.113
AGGACATC 0.233
ATAACTTG 0.197
CATATCAG 0.0708
CTTAACAC 0.226
AAGTACCA 0.195
CAAGTATC 0.148
CTATACAG 0.0968
GATGTAAA 0.305
GTCATGCA 0.111
ACCCATCG -0.0141
AGCGAGAC -0.0966
